Results as given in PubChem BioAssay (NCI).
This is part of a sample that, as a whole, favours compounds with a hit. Of some 83,000 tested, about 20% had one in any assay.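 For each line, cells grew in 96-well plates with the test compound present at a single concentration for 48 hours.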 Unmarked numbers belong to inactive results. Activity calls are given as the source filed them. The calls were made as follows: active = growth percent below 10; inactive = the rest.

Each compound was assayed on HL-60(TB) leukemia (assay: NCI-60 one-dose screen, 48 h (100 = growth as untreated, 0 = no growth, -100 = all killed)). Conditions: 10 µM unless noted.

| Structure (SMILES) | growth |
| --- | --- |
| Nc1c(Br)cc2c(c1Br)Cc1cc(Cl)ccc1-2 | 100% |
| NS(=O)(=O)c1ccc(CN=C2NC(=O)S/C2=C\c2ccc(Br)cc2)cc1 | 97.5% |
| CCC12CCC3c4ccc(O)cc4CCC3C1CC(O)C2O (configuration not stated) | 63.1% |
| COc1ccccc1/C=C/C(=O)Nc1ccc(F)cc1 | 86.3% |
| C=NNc1ccccc1 | 117% |
| COc1ccc(Nc2ncnc3c2c(SC)nn3-c2ccccc2)cc1 | 90.5% |
| COc1cc(/C=C(/C)C[N+](=O)[O-])ccc1O | 71.5% |
| CCOC(=O)C(CCN(C)C)c1ccccc1 (configuration not stated) | 88.8% |
| OC(CN1CCCC2CCCCC21)c1cc2ccccc2c2ccccc12 (configuration not stated) | 84.9% |
| COc1cc(C2Cc3ncccc3-c3[nH]c(=O)c4cccnc4c32)cc(OC)c1OC (configuration not stated) | -2.08% (active) |
| COc1cccc(Cc2nn3cc(-c4ccccc4)nc3s2)c1 | 69.9% |
| CCCCCCCCCCCCCCCCCC(=O)OCCCCCCCCCCCCC | 112% |
| COc1ccc(-c2c3c(N)c4c(nc3nc3c2c(C)nn3-c2ccccc2)CCCC4)cc1 | 87.2% |
| CCNCCNc1c(C)c(-c2ccc(C(F)(F)F)cc2)c(C#N)c2nc3ccccc3n12 | 74% |
| COc1ccc(C(=O)C(C#N)c2cc(OC)c(OC)c(OC)c2)cc1 (configuration not stated) | 96% |
| CCOC(=O)Nc1ccc2nc(Sc3ccc(Cl)cc3)sc2c1 | 10.1% |
| O=C(Nc1ccc(Cl)cc1)c1cc(NCc2cc(O)ccc2O)ccc1O | 0.347% (active) |
